# Screening results deposited in PubChem BioAssay by several laboratories.
# PHOSPHO1 block: blocks human PHOSPHO1 phosphatase activity; Q8TCT1; AID 1565; recombinant PHOSPHO1, absorbance phosphatase assay; inhibition, % at 13.3 µM; hit rate 1.1% among 290,000; in the data active = inhibition above about 60%
# Target sequence (Q8TCT1 whole entry, looked up): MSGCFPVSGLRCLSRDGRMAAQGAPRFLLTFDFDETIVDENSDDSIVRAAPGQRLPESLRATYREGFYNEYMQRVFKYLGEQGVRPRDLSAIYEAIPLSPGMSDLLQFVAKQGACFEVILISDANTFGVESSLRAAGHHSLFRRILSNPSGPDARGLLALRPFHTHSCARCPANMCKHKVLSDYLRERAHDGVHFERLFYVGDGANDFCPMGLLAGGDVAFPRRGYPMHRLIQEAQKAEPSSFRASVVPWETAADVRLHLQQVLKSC
# H9c2 protect: myocardial damage modulation in H9c2 cells | H9c2 cardiomyocytes, H2O2 injury protection, ATPLite, 2 h | protection from H2O2 cell death, % at 20 µM | hit rate 0.63% among 360,000;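 active = compounds giving at least 50% protection of heart cells from peroxide-induced death in the single-dose screen, raw or plate-pattern-corrected value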
# PfG6PD inh: PfG6PD (Plasmodium falciparum) enzyme inhibition; AID 504690; inhibition, % at 20 µM; hit rate 0.78% among 350,000; PfGluPho enzyme, NADPH resazurin-diaphorase fluorescence;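 active = inhibition reaching at least a set limit at 20 µM in the primary screen, cut at about 59% in these data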
# PfM18AAP inh: PfM18AAP enzyme inhibition | recombinant PfM18AAP, H-Glu-NHMec fluorogenic cleavage | inhibition, % at 7.35 µM | hit rate 1.2% among 290,000;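 active = inhibition above the campaign mean inhibition over all tested compounds plus 3 SD, cut at about 28% in these data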
# ALR inh: blocks human ALR sulfhydryl oxidase activity | P55789 | purified ALR, DTT oxidation, H2O2 HRP-luminol luminescence | inhibition, % (test concentration not listed) | hit rate 3.8% among 290,000 | AID 485317;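 active = mean replicate inhibition above about 79%, with every replicate also reaching it, limit read from the data; inconclusive = only one of the two criteria met; inactive = mean below limit and not every replicate reaching it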
# Target sequence (P55789 whole entry, looked up): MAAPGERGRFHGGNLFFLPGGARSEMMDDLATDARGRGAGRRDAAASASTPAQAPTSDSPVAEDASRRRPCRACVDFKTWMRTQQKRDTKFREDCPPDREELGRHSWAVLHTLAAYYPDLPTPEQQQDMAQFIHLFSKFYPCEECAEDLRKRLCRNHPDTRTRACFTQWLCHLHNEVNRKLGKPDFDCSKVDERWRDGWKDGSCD
# Numbers stand for hits; . = inactive; ? = inconclusive; / = no result shown. Hits are enriched below; roughly 5.6% of the tested compounds scored in any of these assays.
SMILES,PHOSPHO1 block,H9c2 protect,PfG6PD inh,PfM18AAP inh,ALR inh
N#Cc1cccc(NC(=O)Cc2ccccc2)c1,61.8,.,.,.,.
OC(c1ccc2ccccc2c1)c1ncc(-c2cccc3ccccc23)[nH]1 (stereo unspecified),/,.,/,/,/
CCN(CC(=O)Nc1cc(Cl)ccc1C)C(=O)C1CCN(c2ncnc3sc(C)c(C)c23)CC1,/,76.9,.,/,/
CC(C)(C)OC(=O)NN=C(c1ccc(O)cc1)c1ccc(O)cc1,.,.,.,.,82
Cc1ccc(-c2noc(Cn3nc(C(=O)O)c4ccccc4c3=O)n2)cc1,.,.,.,.,.
COc1ccc(C(=O)NC(=S)NCc2ccco2)cc1Br,.,.,.,.,.
Cc1ccc(C)c(/C=C/C(=O)c2ccccc(=O)c2O)c1,.,.,.,.,96.7
CCOC(=O)C1CCCN(C(=O)CCNS(=O)(=O)c2cc(Br)cnc2N)C1 (stereo unspecified),.,.,.,.,.
CCN(CC)c1ccc(-c2n[nH]c(=S)n2-c2ccccc2)cc1,.,.,.,.,.
COc1ccc(-c2coc3c(C(=O)Nc4cccc(NS(C)(=O)=O)c4)cccc23)c(C)c1,/,.,/,/,/
CCCCN(C(=O)Cc1ccc2c(c1)OCCO2)c1c(N)n(CC(C)C)c(=O)[nH]c1=O,/,.,.,/,/
Cc1ccc(CSc2ncnc3onc(C)c23)cc1,.,.,.,.,.
COc1cccc(C(C)(O)c2nc(-c3cnc4ccccc4c3)cs2)c1 (stereo unspecified),/,.,/,/,/
Cc1ccc(C(c2cc(Cl)c3cccnc3c2O)N2CCN(C)CC2)cc1 (stereo unspecified),.,.,.,.,.
Cn1cnc([N+](=O)[O-])c1S(=O)(=O)Oc1ccc(Cl)cc1,/,.,.,/,/
Cc1ccc(N/N=C/c2ccc(N3CCOCC3)cc2)cc1C,.,.,.,.,99
COC(=O)c1ccc(NC(=O)CSC2=Nc3ccccc3C3CC=NN23)cc1 (stereo unspecified),.,.,.,.,97
CC(=O)Nc1cccc(NC(=O)CSc2nc(=O)n(Cc3ccccn3)c3c2CCC3)c1,/,.,.,/,98.4
CCN(C(=O)CN1CCN(c2ccccc2O)CC1)c1c(N)n(Cc2ccccc2)c(=O)[nH]c1=O,.,.,.,28,98
CCN(CC(=O)Nc1ccc(NC(C)=O)cc1)C(=O)CC1OC(=O)c2ccccc21 (stereo unspecified),/,.,.,/,.
CC(=O)Nc1cccc(NC(=O)CSc2nccn2Cc2ccco2)c1,.,.,.,.,99
COc1cc(OC)nc(Nc2nc(C(N)Cc3ccc(F)cc3)cs2)n1 (stereo unspecified),/,.,/,/,/
CC(=O)Nc1ccc(N2C(=O)CSC2c2ccccc2)cc1 (stereo unspecified),.,.,.,.,99
O=C(CSc1nnc2ccccn12)Nc1ccccc1[N+](=O)[O-],/,.,.,/,/
Cn1c(-c2ccc3c(c2)OCO3)cnc1NCc1cccc(O)c1,.,.,.,.,88
SMILES,PHOSPHO1 block,H9c2 protect,PfG6PD inh,PfM18AAP inh,ALR inh
O=C(/C=C/c1cccc([N+](=O)[O-])c1)c1ccc([N+](=O)[O-])o1,/,.,98,/,.
O=C(CN(c1ccccc1)S(=O)(=O)c1ccccc1)Nc1ccccc1C(=O)NCc1ccco1,.,.,.,.,.
C[C@H](CO)N1C[C@H](C)[C@@H](CN(C)CC2CC2)OCc2cnnn2CCCC1=O,/,.,.,/,/
O=C(COC(=O)c1ccc([N+](=O)[O-])o1)Nc1ccc(N2CCOCC2)cc1,/,52,.,/,.
COc1ccc(Nc2nc(-c3ccccc3)nc3ccccc23)cc1,.,.,.,.,.
CCCCc1ccc(NC(=O)CSC2=NN3CCCC(=O)N=C3S2)cc1,.,.,.,.,/
Cc1ccc(S(=O)(=O)N/N=C2/CC(c3ccccc3)Oc3ccccc32)cc1 (stereo unspecified),.,.,.,.,.
COc1ccc(NC(C)=[N+](C)CCNS(=O)(=O)c2ccc(Cl)cc2)cc1,.,.,.,.,.
OCCCNc1nc(-c2ccc(Cl)cc2)nc2ccccc12,.,.,.,.,98
COCCCN(Cc1ccco1)C(=O)Cn1ncc2c([nH]c3ccccc32)c1=O,.,60,.,.,.
COc1ccc(C(=O)N2CCN=C2SCc2cccnc2)cc1OC,.,.,.,.,100
CCOC(=O)C1OC1(c1ccccc1)c1ccccc1 (stereo unspecified),/,.,.,/,/
COc1ccc(Nc2ccnc3ccccc23)cc1,.,.,.,.,.
CCOC(=O)CC1=C(C(=O)OCC)C(c2cccs2)C(C#N)=C(N)O1 (stereo unspecified),.,.,.,.,.
Cc1cnc(C(=O)OCC(=O)Nc2oc(-c3ccccc3)c(-c3ccccc3)c2C#N)cn1,.,.,.,.,97.4
Cc1ncc(CO)c(/C=N/NC(=O)c2cc(Br)ccc2O)c1O,.,50.1,.,.,.
COc1cccc2sc3ccc(NCc4ccc5c(c4)OCO5)cc3c(=O)c12,.,.,.,.,92.3
CCOC(=O)CSCC(=O)Nc1cc(C)ccc1C,.,.,.,.,98
Cc1ccc(NC(=O)COC(=O)c2nn(C)cc2Cl)cc1,.,.,.,.,/
COc1ccc(NC2CCCN(C(=O)CCc3scnc3C)C2)cc1 (stereo unspecified),.,.,.,.,99.3
COc1cccc(-n2nnnc2SCC(=O)Nc2ccc(NC(C)=O)cc2)c1,.,.,.,.,.
Cc1[nH]c2ccccc2c1C(=O)C(C)OC(=O)c1ccc(NC(=O)CC#N)cc1 (stereo unspecified),/,.,.,/,99.8
Oc1ccc(NCc2cccs2)cc1,.,.,.,.,96
Cc1ccc(C(=O)CSc2nn3c(=O)c(C(C)(C)C)nnc3s2)cc1,.,.,.,.,98.3
CCN(CC(=O)NC(=O)NC1CCCC1)Cc1ccccc1,/,.,.,/,.
SMILES,PHOSPHO1 block,H9c2 protect,PfG6PD inh,PfM18AAP inh,ALR inh
C/C(=N\NC(=O)CCCNc1ccc(C)cc1)c1ccccn1,.,58,.,.,98
Cc1cc(O)c(/C=N/Nc2ccc(Cl)cc2)c(=O)o1,.,.,.,.,98
CC(=O)Nc1ccc(C2=NNC(=Nc3ccc(S(=O)(=O)N4CCOCC4)cc3)SC2)cc1,65.4,.,.,.,.
N#CC(C#N)=Cc1ccc(OC(=O)c2ccccn2)cc1,.,.,.,.,97
O=C(O)c1ccc(NC(=O)c2ccc3c(c2)C(=O)N(c2ccccc2)C3=O)cc1,.,.,.,.,.
Cc1ccc(NC(=O)CSC2=Nc3ccccc3C3CC=NN23)c(C)c1 (stereo unspecified),.,.,.,.,.
CC[C@@H](NCCCn1ccc(NC(=O)OCc2ccccc2)nc1=O)c1ccccc1,/,.,.,/,/
Cc1ccc(C(=O)NCC(=O)N2CCC(Cc3ccccc3)CC2)cc1,63,.,.,.,.
CCN1/C(=C/c2ccc3cc(C)ccc3[n+]2CC)Sc2ccc3sccc3c21,/,.,61,/,.
COc1ccc(C)cc1NCc1ccc(OC)c(C)c1OC,.,.,.,.,77
O=C(CCn1cnc2ccccc21)N/N=C/c1ccc(O)cc1,.,.,.,.,99.3
Cc1c(C#N)c(N)nc2c3c(sc12)NC(=O)CC3c1ccc(Cl)cc1 (stereo unspecified),.,50,.,.,/
